Data from PubChem BioAssay (NCATS).
Records with an inconclusive call do not appear. Entries that show only a call come without a potency. Active and inactive are the calls of the source. Calls come from the whole dose curve; as a rule, active = well fitted inhibition curve with a large enough effect; inconclusive = small, poorly fitted or top-dose-only effect; inactive = flat fitted curve, though single readings scatter.

Biological target: Voltage-gated inwardly rectifying potassium channel KCNH2 (Homo sapiens) (UniProt Q12809)
Sequence (Q12809 whole entry, looked up): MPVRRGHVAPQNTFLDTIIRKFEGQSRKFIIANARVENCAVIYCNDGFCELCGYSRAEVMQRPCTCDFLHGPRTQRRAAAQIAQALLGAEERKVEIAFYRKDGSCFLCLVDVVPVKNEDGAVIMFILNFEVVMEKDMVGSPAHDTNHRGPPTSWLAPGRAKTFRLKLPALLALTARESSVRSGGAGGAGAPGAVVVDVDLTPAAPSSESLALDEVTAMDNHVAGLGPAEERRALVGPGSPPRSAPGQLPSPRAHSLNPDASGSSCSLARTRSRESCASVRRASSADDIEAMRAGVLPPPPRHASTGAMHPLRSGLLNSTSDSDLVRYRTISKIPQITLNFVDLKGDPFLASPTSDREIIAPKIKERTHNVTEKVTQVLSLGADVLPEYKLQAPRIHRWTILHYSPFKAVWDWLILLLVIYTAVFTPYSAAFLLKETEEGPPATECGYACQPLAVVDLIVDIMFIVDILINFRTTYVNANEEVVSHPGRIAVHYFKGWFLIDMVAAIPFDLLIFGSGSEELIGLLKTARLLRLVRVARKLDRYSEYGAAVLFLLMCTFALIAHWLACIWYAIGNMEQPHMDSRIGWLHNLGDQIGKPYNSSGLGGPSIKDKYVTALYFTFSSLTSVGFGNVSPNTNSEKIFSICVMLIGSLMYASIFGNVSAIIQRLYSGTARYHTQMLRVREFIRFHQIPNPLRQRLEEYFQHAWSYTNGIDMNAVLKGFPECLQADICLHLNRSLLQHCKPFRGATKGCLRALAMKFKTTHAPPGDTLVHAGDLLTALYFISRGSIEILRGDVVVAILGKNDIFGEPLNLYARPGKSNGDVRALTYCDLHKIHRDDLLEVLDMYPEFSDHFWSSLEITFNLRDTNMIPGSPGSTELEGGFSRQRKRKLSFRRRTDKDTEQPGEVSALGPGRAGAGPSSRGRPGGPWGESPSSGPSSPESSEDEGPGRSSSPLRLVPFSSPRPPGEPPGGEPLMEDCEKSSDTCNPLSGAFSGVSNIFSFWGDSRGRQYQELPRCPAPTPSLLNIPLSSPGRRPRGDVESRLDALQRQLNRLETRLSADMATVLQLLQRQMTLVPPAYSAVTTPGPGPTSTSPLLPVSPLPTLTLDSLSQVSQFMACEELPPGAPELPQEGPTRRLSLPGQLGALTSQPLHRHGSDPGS
Experiment: qHTS Assay for Small Molecule Inhibitors of the Human hERG Channel Activity (AID 588834);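 note: lower thallium flux fluorescence means stronger hERG block; nearly all actives have a fitted effect of over 50% in size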
Details: U2OS BacMam hERG, FluxOR thallium flux fluorescence; series mostly up to 46.1 µM
Excerpt: NIH Chemical Genomics Center [NCGC]
National Institutes of Environmental Health Sciences [NIEHS]
National Toxicology Program [NTP]
We have developed a 1536-well cell-based assay for quantitative high throughput screening (qHTS) to determine in vitro hERG channel blockage as a measure of cardio toxicity with small molecules. This particular assay uses the U2OS cell line which is derived from human osteosarcoma.
NCGC Assay Protocol Summary:
HERG assay (FluxORTM thallium flux assay) was initially developed by Invitrogen/Molecular Probes, and then miniaturized into 1536-well plate in a homogeneous format by NCGC. This assay measures the activity of potassium channel using thallium dye (FluxOR) flux as surrogate measurement for potassium into the cells with a FDSS-7000 kinetic plate reader (Hamamatsu Corp., Hamamatsu City, Japan). The hERG ion channel is transduced into mammalian cells (U2OS) using a baculovirus (Bacmam) construct harboring the hERG K+ ion channel. So far we screened LOPAC1280 library (Sigma), the NTP collection of 1408 compounds, and the NCGC Pharmaceutical Collection (NPC), in which many well defined HERG blockers are present. The rank order potencies of many of these compounds are similar to that of other HERG assays (membrane potential, Rb+ flux, patch clamp, etc). This quick and homogeneous assay is also found to be sensitive, specific, and robust.
Using the FluxORTM thallium flux assay, the activity of potassium channel using thallium dye (FluxOR) flux as surrogate measurement for potassium into the cells was measured in the U2OS cell line transduced with hERG K+ ion channel using a baculovirus (Bacmam) using Opti-MEM medium (Invitrogen) containing 2% fetal calf serum (FCS, HyCone) following loading buffer addition, compound treatment for around 10 minutes and finally adding stimulation buffer. The assay was performed in black clear Kalypsys 1536-well plates. In the screen, Astemizole was used as positive controls. Library compounds were measured for their ability to cause hERG channel blockage in the cell line, as reflected by a decrease in fluorescence intensity, in a concentration-dependent manner. […] AC50 values were determined from concentration-response data modeled with the standard Hill equation.
qHTS protocol for hERG-U2OS cellular assay
[Step] [Parameter] [Value] [Description]
1. Day 1: Replace medium in 70-80% confluent T225 flask with 2.5 mL of hERG-BacMam virus plus 12.5 mL of phosphate buffered saline (PBS) (corresponding roughly to a multiplicity of infection ratio of 100 virus particles/cell)
2. Incubation: 4 hrs @ room Temperature in Dark
3. Reagent; Remove virus; wash once with 25 ml DPBS
4. Reagent; 35 ml culture medium
5. Incubation; 37 °C overnight
6. Day2: Reagent; 3 uL; 2000 U2OS cells/well
7. Time; 4 hr; 37 °C incubation
8. Loading buffer; 1 uL; 0.7X;
9. Incubation: 1hr @ RT in Dark.
12. Time; 10min; 37 °C incubation
13. Read fluorescence Intensity on FDSS for 10 Sec with 1 sec interval
14. Reagent; 1 uL; stimulation buffer
15. Read fluorescence Intensity on FDSS for 2 min with 1 sec interval
16. Detection; Fluorescence Intensity; FDSS
Potency is the fitted concentration of half-maximal effect.

Row | SMILES | Potency
1 | N#CC(C#N)=Cc1ccc([N+](=O)[O-])c(O)c1 | inactive
2 | CC(=O)OCC1=C(C(=O)[O-])N2C(=O)[C@@H](NC(=O)CCC[C@@H](N)C(=O)[O-])[C@H]2SC1.[Zn+2] | inactive
3 | C[C@@H](NCCc1ccc(O)cc1)[C@@H](O)c1ccc(O)cc1 | 7.94 µM (active)
4 | C=CCN1CCC2(C)c3cc(O)ccc3CC1C2C (centres undefined) | inactive
5 | COC(=O)c1ccccc1C(=O)OC | inactive
6 | CCOC(=O)c1ccccc1N | inactive
7 | CC(=O)/C=C/c1ccccc1 | inactive
8 | COC1=CC(=O)OC(CCc2ccc3c(c2)OCO3)C1 (centres undefined) | inactive
9 | N[C@@H](Cn1cc(I)c(=O)[nH]c1=O)C(=O)O | inactive
10 | CC(O)C(C)OC(=O)[C@@H]1C[C@@H]2c3cccc4c3c(cn4C(C)C)C[C@H]2N(C)C1 (some centres undefined) | inactive
11 | O=[N+]([O-])c1ccc(O[C@@H]2O[C@H](CO)[C@@H](O)[C@H](O)[C@H]2F)c([N+](=O)[O-])c1 | inactive
12 | COC(=O)c1cc2c(cn1)[nH]c1ccccc12 | inactive
13 | Cc1cc(O)c2c(c1)C(=O)c1cc(O)cc(O)c1C2=O | inactive
14 | c1ccc(Nc2cccc3ccccc23)cc1 | 28.2 µM (active)
15 | c1ccc(Nc2ccc3ccccc3c2)cc1 | 25.1 µM (active)
16 | Cc1ccccc1O | inactive
17 | Oc1c(Cl)c(Cl)c(Cl)c(Cl)c1Cl | inactive

Row | SMILES | Potency
18 | CCOc1cc(C=O)ccc1O | inactive
19 | N=C(N)c1ccccc1 | inactive
20 | C[C@H](CCC(=O)O)[C@H]1CC[C@H]2[C@@H]3CC[C@@H]4C[C@H](O)CC[C@]4(C)[C@H]3CC[C@]12C | inactive
21 | OC1(c2ccc(Cl)cc2)CCN(Cc2c[nH]c3ccccc23)CC1 | 0.794 µM (active)
22 | Oc1ccccc1Cl | inactive
23 | CN1[C@@H](CC(=O)c2ccccc2)CCC[C@H]1C[C@H](O)c1ccccc1 | 4.47 µM (active)
24 | N[C@H](CCCCCP(=O)(O)O)C(=O)O | inactive
25 | COc1ccc2[nH]cc(CCN(C)C)c2c1 | inactive
26 | C[C@@H]1O[C@@H](O[C@H]2C[C@@H](O)[C@]3(CO)[C@@H]4C(CC[C@]3(O)C2)[C@@]2(O)CC[C@H](C3=CC(=O)OC3)[C@@]2(C)C[C@H]4O)[C@H](O)[C@H](O)[C@H]1O (some centres undefined) | inactive
27 | C[N+]1(C)CCc2cc3c(cc2C1C1OC(=O)c2c1ccc1c2OCO1)OCO3 (centres undefined) | inactive
28 | CP(=O)(O)CCCN | inactive
29 | CC(C)(c1ccc(OCC2CO2)cc1)c1ccc(OCC2CO2)cc1 (centres undefined) | 28.2 µM (active)
30 | COc1ccc(CCN)cc1O | inactive
31 | O=C(O)/C=C/C(=O)O | inactive
32 | O[Si](CCCN1CCCCC1)(c1ccc(F)cc1)C1CCCCC1 (centres undefined) | 14.1 µM (active)
33 | COc1cc(CCN)ccc1O | inactive
34 | O=Cc1ccccc1 | inactive
